Laboratory results taken from PubChem BioAssay AID1159580 (chemical genetic matrix, 2015).
Several values for one entry are separate records, joined by “and”; a condition that tells them apart may be missing. Equal values may be shown once. About 2,000 (36%) of roughly 5,500 compounds were called active. Not shown: some 18% with an inconclusive outcome. Rule as the data show it: active = normalized growth mostly below about 0.91 (no sharp cut-off); inconclusive = no clear call, values can overlap the other calls; inactive = mostly above about 0.92. This is one part of the list.

Assay: chemical genetic growth profiling, strain panel (AID 1159580);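 also: tested at 20 µM; growth read once vehicle control cultures reached saturation at 30 °C; 1 = growth at the plate median or of vehicle wells; lower values mean less growth of the strain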
Conditions: S. cerevisiae deletion strains, growth OD

Measured: normalized growth

CC(=O)Nc1ccccc1
inactive: locus YAL021C, strain ccr4, stronger effect = lower value 0.971 | locus YAL026C, strain drs2, stronger effect = lower value 0.977 | locus YAL030W, strain snc1, stronger effect = lower value 0.972 | locus YBL061C, strain skt5, stronger effect = lower value 0.962 | locus YBR009C, strain hhf1, stronger effect = lower value 0.977 | locus YBR021W, strain FUR4, stronger effect = lower value 1.02 | locus YBR023C, strain chs3, stronger effect = lower value 0.961 | locus YBR171W, strain sec66, stronger effect = lower value 0.965 | locus YBR229C, strain ROT2, stronger effect = lower value 0.957 | locus YBR231C, strain swc5, stronger effect = lower value 0.963 | locus YBR279W, strain paf1, stronger effect = lower value 0.981 | locus YCL011C, strain gbp2, stronger effect = lower value 0.962 | locus YCL016C, strain dcc1, stronger effect = lower value 0.966 | locus YCL029C, strain bik1, stronger effect = lower value 0.983 | locus YCL061C, strain MRC1, stronger effect = lower value 0.987 | locus YCL069W, strain vba3, stronger effect = lower value 0.962 | locus YCR088W, strain abp1, stronger effect = lower value 0.976 | locus YDL005C, strain med2, stronger effect = lower value 0.98 | locus YDL035C, strain GPR1, stronger effect = lower value 0.987 | locus YDL040C, strain nat1, stronger effect = lower value 0.97 | locus YDL074C, strain BRE1, stronger effect = lower value 0.963 | locus YDL101C, strain DUN1, stronger effect = lower value 0.98 | locus YDL134C, strain PPH21, stronger effect = lower value 1.02 | locus YDL185W, strain tfp1, stronger effect = lower value 0.986 | locus YDL192W, strain arf1, stronger effect = lower value 0.985 | locus YDR001C, strain nth1, stronger effect = lower value 0.974 | locus YDR069C, strain doa4, stronger effect = lower value 0.959 | locus YDR101C, strain arx1, stronger effect = lower value 0.982 | locus YDR137W, strain rgp1, stronger effect = lower value 1.01 | locus YDR150W, strain NUM1, stronger effect = lower value 0.983 | locus YDR159W, strain sac3, stronger effect = lower value 0.977 | locus YDR162C, strain NBP2, stronger effect = lower value 0.995 | locus YDR195W, strain ref2 0.935 | locus YDR297W, strain sur2, stronger effect = lower value 0.975 | locus YDR318W, strain mcm21, stronger effect = lower value 0.999 | locus YDR334W, strain swr1, stronger effect = lower value 0.956 | locus YDR335W, strain msn5, stronger effect = lower value 0.982 | locus YDR388W, stronger effect = lower value 0.986 | locus YDR392W, strain spt3, stronger effect = lower value 0.993 | locus YDR502C, strain sam2, stronger effect = lower value 0.989 | locus YEL003W, strain gim4, stronger effect = lower value 0.973 | locus YEL037C, strain rad23, stronger effect = lower value 0.972 | locus YEL061C, strain CIN8 (second series), stronger effect = lower value 0.962 | locus YEL061C, strain CIN8, stronger effect = lower value 0.975 | locus YER015W, strain faa2, stronger effect = lower value 0.977 | locus YER016W, strain bim1, stronger effect = lower value 0.973 | locus YER110C, stronger effect = lower value 0.977 | locus YER111C, strain swi4, stronger effect = lower value 0.972 | locus YER155C, strain BEM2 (second series), stronger effect = lower value 0.981 | locus YER155C, strain BEM2, stronger effect = lower value 0.999 | locus YER167W, strain BCK2, stronger effect = lower value 0.999 | locus YFR010W, strain ubp6, stronger effect = lower value 0.96 | locus YGL078C, strain dbp3, stronger effect = lower value 0.99 | locus YGL086W, strain mad1, stronger effect = lower value 0.981 | locus YGL167C, strain pmr1, stronger effect = lower value 0.947 | locus YGL173C, strain kem1, stronger effect = lower value 0.967 | locus YGL227W, strain vid30, stronger effect = lower value 0.966 | locus YGL240W, strain doc1, stronger effect = lower value 0.965 | locus YGL248W, strain PDE1, stronger effect = lower value 0.976 | locus YGL253W, strain hxk2, stronger effect = lower value 0.982 | locus YGR135W, strain pre9, stronger effect = lower value 1 | locus YGR229C, strain SMI1, stronger effect = lower value 0.973 | locus YGR252W, strain gcn5, stronger effect = lower value 0.968 | locus YHR013C, strain ard1, stronger effect = lower value 0.942 | locus YHR027C, strain rpn1, stronger effect = lower value 0.973 | locus YHR030C, strain SLT2, stronger effect = lower value 0.991 and 0.975 | locus YHR079C, strain IRE1 (second series), stronger effect = lower value 0.99 | locus YHR079C, strain IRE1, stronger effect = lower value 0.969 | locus YHR094C, strain hxt1, stronger effect = lower value 0.988 | locus YHR129C, strain ARP1, stronger effect = lower value 0.993 | locus YHR142W, strain chs7, stronger effect = lower value 0.963 | locus YHR200W, strain rpn10, stronger effect = lower value 0.986 | locus YIL066C, strain RNR3, stronger effect = lower value 0.968 | locus YIL073C, strain SPO22, stronger effect = lower value 1.03 | locus YIL125W, strain kgd1, stronger effect = lower value 0.983 | locus YIR030C, strain dcg1, stronger effect = lower value 0.988 | locus YJL092W, strain hpr5, stronger effect = lower value 0.977 | locus YJL095W, strain BCK1 (second series), stronger effect = lower value 0.966 | locus YJL095W, strain BCK1, stronger effect = lower value 0.98 and 0.984 | locus YJL115W, strain asf1, stronger effect = lower value 0.951 | locus YJL129C, strain trk1, stronger effect = lower value 0.981 | locus YJL134W, strain LCB3, stronger effect = lower value 0.992 | locus YJL154C, strain vps35, stronger effect = lower value 0.975 | locus YJL164C, strain tpk1, stronger effect = lower value 0.963 | locus YJL166W, strain qcr8, stronger effect = lower value 0.976 | locus YJL168C, strain set2, stronger effect = lower value 0.978 | locus YJL187C, strain SWE1 (second series), stronger effect = lower value 0.965 | locus YJL187C, strain SWE1, stronger effect = lower value 0.972 | locus YJR043C, strain POL32, stronger effect = lower value 0.968
